Only some compounds are listed: those with a hit (about 21% of all), similar ones and a draw of the others.
Pf growth 96h – Primary qHTS for delayed death inhibitors of the malarial parasite plastid, 96 hour incubation. Potency, µM (highest dose often 28.7 µM), for inactives: at the top dose activity change, negative = inhibition, hits mostly inhibitors. 320,000 compounds, 6.9% hits. P. falciparum luciferase reporter growth, 96 h. AID 504834, 2011; further: potency means the concentration at half of the fitted maximal effect; on the % scale 0 is the no-effect control and ±100 the full control effect
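Plates of compound plus infected erythrocytes (2% hematocrit, 0.05% parasitemia final) incubate 96 hours, 37 C, 5% CO2. Detection reagent added; reduced luminescence from the parasites' luciferase reporter flags inhibition.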
Shiga inhibitor – A qHTS for Small Molecule Inhibitors of Shiga Toxin | Vero cells, Shiga toxin protein synthesis inhibition reporter | AID 2315, 2010 | inhibition, % at 38.7 µM | 290,000 compounds, 9.2% hits; in the data active means inhibition mostly above about 28%, no sharp cut-off; inactive means mostly below about 43%; further: 0% is about no effect
NS1 inh – qHTS Assay for Inhibitors of Influenza NS1 Protein Function; AID 2326, 2010; Potency, µM (doses to about 46.1 µM), for inactives: top-dose activity, positive = more growth; 270,000 compounds, 0.4% hits; calls by dose curve; further: potency means the concentration at half of the fitted maximal effect; actives are rising curves; nearly all actives have a fitted effect of over 50% in size
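Recovery from NS1-induced slow growth read by OD600 in budding yeast switched to galactose assay medium (pH 6.0, -URA) at 1:100 dilution. Compound 23 nl per well; the matching strain lacking NS1 serves as control.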
Cycloheximide cs – Cycloheximide Counterscreen for Small Molecule Inhibitors of Shiga Toxin. cell reporter, cycloheximide protein synthesis inhibition counterscreen. max response, %. 300,000 compounds, 12% hits. AID 2314, 2010; in the data active means max response mostly above about 13%, no sharp cut-off; inactive means mostly below about 14%; further: read at 38.3 µM for the half of the compounds with a filed dose; 0% is about no effect
Pf growth 48h – Primary qHTS for delayed death inhibitors of the malarial parasite plastid, 48 hour incubation; P. falciparum luciferase growth in erythrocytes, 48 h; Potency, µM (titrated, usually from 28.7 µM), for the others: at the top dose activity change, negative = inhibition, usual class: inhibitors; 310,000 compounds, 5.9% hits; further: potency means the concentration at half of the fitted maximal effect; on the % scale 0 is the no-effect control and ±100 the full control effect
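Luciferase-expressing parasites in RBCs, 2% Hct / 0.1% parasitemia final; RPMI 1640 + 0.5% Albumax; 37 C, 5% CO2, one generation; luminescence read-out, lower signal = inhibition.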
Giardia FBPA inh – qHTS Assay for Inhibitors of Fructose-1,6-bisphosphate Aldolase from Giardia Lamblia. A8B2U2. purified Giardia FBPA. Potency, µM (top dose mostly 59.6 µM), for the others: top-dose activity, negative = inhibition, actives largely listed as inhibitors. 290,000 compounds, 0.71% hits. AID 2451, 2010; further: potency means the concentration at half of the fitted maximal effect; on the % scale 0 is the no-effect control and ±100 the full control effect; nearly all actives have a fitted effect of over 55% in size
Target sequence (A8B2U2 whole entry, looked up): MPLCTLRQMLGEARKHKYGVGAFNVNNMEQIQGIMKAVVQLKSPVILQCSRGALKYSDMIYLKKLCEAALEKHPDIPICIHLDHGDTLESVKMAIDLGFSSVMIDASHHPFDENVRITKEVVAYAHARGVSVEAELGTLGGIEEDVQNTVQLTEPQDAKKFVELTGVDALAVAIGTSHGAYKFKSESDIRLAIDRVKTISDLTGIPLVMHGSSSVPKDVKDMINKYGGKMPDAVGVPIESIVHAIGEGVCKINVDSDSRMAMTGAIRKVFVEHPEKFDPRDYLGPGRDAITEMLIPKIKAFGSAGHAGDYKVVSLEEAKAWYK
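Giardia FBPA (40 nM reagent) was preincubated 10 min at RT with compound (up to 57.5 uM final), then substrate plus GAPDH/TPI/NAD/arsenate coupling system with diaphorase/resazurin was added; resorufin fluorescence (525/598 nm) was read after 20 min.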
Active calls of the source: *; u = inconclusive; x = not tested or not shown; [ ] = another dose, or the depositor's remark. Unless noted, the call rests on the fitted dose curve; in most records, active means well fitted curve in the direction sought with a large enough effect; inconclusive means small, poorly fitted or top-dose-only effect, or another doubt; inactive means no such curve, though single readings can be large; an effect the other way counts as inactive or inconclusive.

SMILES | Pf growth 96h | Shiga inhibitor | NS1 inh | Cycloheximide cs | Pf growth 48h | Giardia FBPA inh
CCCCN(C(=O)C1CSC2(C)CCC(=O)N12)c1c(N)n(CC(C)C)c(=O)[nH]c1=O (stereo unspecified) | -9.1% | x | x | x | u | x
O=C(COC(=O)c1n[nH]c2ccccc12)c1cc(F)ccc1F | 12.2% | 44.0* | x | 30.4* | -11.4% | -6.3%
O=C(NCc1ccncc1)C(=O)NCC1OCCCN1S(=O)(=O)c1cc(F)ccc1F (stereo unspecified) | 7.3% | -29.5 | 11.4% | -2.9 | 4.2% | x
O=C(CN1CCN(C(=O)c2cncn2-c2ccccc2)CC1)Nc1ccccc1Cl | 14.7µM* | x | x | x | u | x
CCc1sc(C(=O)N2CCN(c3ccc(F)cc3)CC2)cc1C | -14.3% | 2.9 | -15.5% | 1.3 | -11.3% | 0.4%
CCOc1ccc(N(C)S(=O)(=O)c2ccc(-c3ccc(=O)[nH]n3)s2)cc1 | 11.7µM* | -4.5 | 8.9% | -2.9 | -8.9% | x
CCc1ccc2c(c1)cc(CN(C(=S)Nc1ccc(Cl)cc1)C1CC1)c1nnnn12 | u | 11.1 | 0.8% | 4.2 | 2.94µM* | 11.7%
COc1ccc(-n2c(SCC(=O)O)nnc2-c2ccc(NC(=O)c3ccccc3)cc2)cc1 | 18.2% | 19.0 | -0.2% | -4.0 | 5.22µM* | 22.6%
Cc1cc(C)n(-c2ccc(C(=O)NC(C)C)cc2)n1 | 3.6% | 4.7 | 2.4% | -1.1 | 4.4% | 7.6%
CSc1ccc(/C=C/c2cc(=O)c3ccccc3[nH]2)cc1 | -6.0% | 74.0* | -12.0% | 15.4* | 1.85µM* | -5.4%
C/C(N)=C(/C#N)C(=O)CSc1nnc(Nc2cccc(C)c2)s1 | u | 67.1* | -1.1% | 30.9* | 44.0% | -7.7%
COc1ccc(C2=C(CN(C)C)C(c3ccccc3)c3ccccc3O2)cc1 (stereo unspecified) | 2.62µM* | -3.1 | -19.2% | -5.5 | 4.65µM* | -18.7%
COc1cc(/C=C2\CC(C(C)(C)C)C/C(=C\c3cc(OC)c(OC)c(OC)c3)C2=O)cc(OC)c1OC (stereo unspecified) | u | 33.7 | -0.5% | 9.0 | u | 10.3%
O=C(C1=C(O)C(=O)N(CCN2CCOCC2)C1c1ccccc1)c1cccs1 (stereo unspecified) | x | x | -16.0% | x | x | x
CCOc1ccc(C2=C(C=C(C#N)C#N)C(c3ccccc3)c3ccccc3O2)cc1 (stereo unspecified) | 4.0% | -5.7 | 4.8% | -1.5 | 3.7µM* | -4.3%
O=C(NCC1CCCO1)/C(=C/c1ccccc1F)NC(=O)c1ccccc1 (stereo unspecified) | u | -4.5 | 3.8% | -2.9 | 11.6% | -3.2%
O=C(NCCc1c[nH]c2ccccc12)OCCSS(=O)(=O)O | 11.7µM* | -3.7 | 0.7% | -0.8 | 6.6% | u
CCOc1ccc(NC(=O)N(Cc2cn(CC)c3ccccc23)C2CCCCCC2)cc1 | x | 72.0* | x | 33.3* | x | x
CCc1ccc(Nc2n[n+](-c3ccccc3)c(-c3ccc(C(=O)O)cc3)s2)cc1 | u | 16.6 | 14.7% | -1.4 | 28.3% | u
Nc1c(C(=O)CSc2nnc(-c3ccccc3)o2)c(=O)[nH]c(=O)n1C1CC1 | u | x | x | x | -28.0% | x
CC(C)(C)c1ccc(Oc2ccc(NC(=O)c3cccs3)cn2)cc1 | 13.1µM* | 1.9 | -5.6% | 8.7 | 2.62µM* | -9.0%
CN(C)c1cccc(C(=O)OCC(=O)Nc2nccs2)c1 | 54.1% | 100.9* | 11.6% | 30.3* | 27.1% | -0.6%
O=C(/C=C/c1ccccc1Cl)c1ccc[nH]1 | u | 51.5* | -47.9% | 36.3* | 38.9% | -2.1%
O=C1C2C3CC(C(Br)C3Br)C2C(=O)N1c1ccccn1 (stereo unspecified) | 32.3% | -3.3 | -2.7% | -1.7 | u | -4.2%
O=S(=O)(Nc1cc(S(=O)(=O)N2CCOCC2)ccc1NCC1CCCO1)c1ccccc1 (stereo unspecified) | -6.2% | x | x | x | -7.5% | x
SMILES | Pf growth 96h | Shiga inhibitor | NS1 inh | Cycloheximide cs | Pf growth 48h | Giardia FBPA inh
CCn1c(SCC(=O)N2CCc3ccccc32)nnc1-c1c[nH]c2ccccc12 | x | -10.8 | -28.0% | -2.2 | 9.28µM* | -5.5%
CCCCCC(=O)N1c2ccccc2C(C)(c2ccccc2)CC1(C)C (stereo unspecified) | x | 12.8 | x | 7.2 | x | x
O=C(COc1ccc(F)cc1)N1c2ccccc2CCc2ccccc21 | u | -9.0 | -11.3% | -4.1 | u | 2.5%
COc1ccccc1N1CCN(C(=O)NC23CC4CC(CC(C4)C2)C3)CC1 | u | -1.8 | -6.4% | 1.3 | u | 4.8%
Cc1cc(/C=C2/SC(=O)NC2=O)c(C)n1-c1ccc(N2CCOCC2)cc1 | -6.7% | 23.5 | 4.8% | 8.2 | -28.8% | -24.4%
Cc1ccc([C@@H]2[C@@H]3C(=O)N(c4ccccc4)C(=O)[C@@H]3[C@]3(C)C(=O)N(CC4CC4)CC(=O)N23)o1 | 50.2% | 0.5 | -1.0% | -1.5 | -4.8% | 12.6%
CC#CCN1c2ccccc2[C@]23C[C@@H](C(=O)OC)N(S(=O)(=O)c4ccc(C#N)cc4)C2=NC(C(=O)OC)=C(C(=O)OC)[C@H]13 | x | x | x | x | x | 4.1%[12.9 µM]
CCn1c(SCC(=O)c2c(N)n(C3CC3)c(=O)[nH]c2=O)nnc1-c1ccccc1OC | 8.28µM* | x | x | x | u | x
O=C(/C(C=Nc1cc2c(oc1=O)CCCC2=O)=C(\O)c1ccccc1)c1ccccc1 | 55.7% | 125.2* | 1.2% | 39.8* | 23.9% | -2.1%
O=[N+]([O-])c1ccc(OCc2cnc(Cl)s2)c([N+](=O)[O-])c1 | -0.1% | 37.6 | -1.0% | 19.6* | u | -0.1%
COc1ccc(-c2cc(C(=O)N3CCN(c4ccccc4)CC3)c3ccccc3n2)cc1 | -17.2% | 62.7* | 16.9% | 27.4* | 7.3% | -4.2%
O=C(/C=C/c1ccc(Cl)cc1Cl)c1ccc[nH]1 | 3.6% | 74.6* | -8.5% | 33.7* | -17.2% | -2.3%
CCOc1cc(OP(=S)(OC)OC)nc(CC)n1 | x | -11.4 | x | -2.4 | x | 0.3%
CN(C)CCCNC(=O)C(=O)NCC1CCCO1 (stereo unspecified) | 32.3% | 12.3 | x | -2.7 | -24.4% | 4.9%
COc1cc(-c2n[nH]c(=S)n2-c2ccc(Br)cc2)cc(OC)c1OC | -10.1% | -14.2 | 1.9% | -2.7 | 0.0% | u
COCc1cc(C)nc2sc(C(=O)Nc3cccc(OC)c3)c(N)c12 | u | 65.9* | -3.8% | 53.6* | 108.0% | 2.6%
COC(=O)C1=C(c2cccc3c2S(=O)(=O)c2ccccc2-3)C[C@@H]2CC[C@H]1N2C(=O)N1CCOCC1 | 6.57µM* | x | x | x | 10.4µM* | x
CC(C)CC(NC(=O)C1CCC(=O)N1C(=O)OCc1ccccc1)C(=O)NC(Cc1ccccc1)C(N)=O (stereo unspecified) | 6.9% | -6.2 | -9.9% | -1.1 | 10.4µM* | 6.0%
CCN(CC)CCCN1C(=O)C(=O)/C(=C(/O)c2ccc(C)cc2)C1c1ccccn1 (stereo unspecified) | 3.29µM* | 8.1 | u | -2.8 | 6.3% | 3.1%
O=C(c1ccc(OCC2CCCO2)cc1)N1CCN(c2ccccc2)CC1 (stereo unspecified) | u | -1.5 | -9.1% | -3.4 | 24.1% | 0.2%
CCOc1ccc2nc(NC(=O)c3c([N+](=O)[O-])cnn3CC)sc2c1 | 24.3% | 14.9 | -0.3% | -1.9 | 21.7% | 7.5%
CN(C)/C=N/C(=S)Nc1ccc(Br)cc1F | u | 52.3* | -32.6% | 48.9* | x | u
Cc1ccc(NC(=O)C(C)SCc2nc3sc(C)c(C)c3c(=O)[nH]2)nc1 (stereo unspecified) | 7.2% | x | x | x | 5.0% | x
COc1ccc(C2c3[nH]c4ccccc4c3C[C@H]3C(=O)N(CCCO)CC(=O)N23)cc1OC (stereo partly specified) | -10.6% | -6.6 | -1.5% | -3.8 | -18.2% | -3.9%

Compound activity deposited in PubChem by National Center for Advancing Translational Sciences (NCATS).
